About 13,000 (27%) of roughly 48,000 compounds showed an effect of 50% or more. Some of the results follow.
test system: Wolbachia pipientis; assay: Anti-Wolbachia Cell-Based Screen; assay type: functional; parameters: scale not given: in the data most compounds retested in dose-response had high values; conditions: 5 µM

SMILES | Percent Effect
CC(C)CNC(=O)C1=NOC2(CCN(Cc3ccc(C(C)C)cc3)C2)C1 (stereo unspecified) | 105.9%
COc1ccc(OC)c(CN(Cc2ccco2)Cc2[nH]cnc2C)c1.O=C(O)CC(O)(CC(=O)O)C(=O)O | 125%
COc1cccc(CN(C)C(=O)CN2CCN(c3nccn3C)CC2)c1 | 6.217%
COc1cccc(CNC(=O)N2CCCC(Cn3cc(CN)nn3)C2)c1 (stereo unspecified) | -31.64%
Cc1c(CS(C)(=O)=O)cccc1NCC1CCCCC1 | 1.975%
NC(=O)N1CCCCCC1C1CCN(c2nccc(C(F)(F)F)n2)CC1 (stereo unspecified) | -6.613%
CC(=O)NC1CCCN(C(=O)NCc2cccnc2)C1 (stereo unspecified) | 121%
CCc1nc(CN(C)C2CCN(Cc3ccc(C#N)cc3F)C2)no1 (stereo unspecified) | 1.706%
CN(C)C(=O)[C@@H]1C[C@@H]2[C@@H](CCN2Cc2nccs2)O1.O=C(O)C(F)(F)F | 111.2%
Cc1nc(C)n(CC2CCCCN2CCS(C)(=O)=O)n1 (stereo unspecified) | -3.909%
COc1ccc(C(=O)N2CCC(Oc3ccccc3C)(C(=O)O)CC2)o1 | -4.68%
COc1nc(C)cc(C)c1CNC(=O)N(C)Cc1cnn(C)c1 | -3.346%
CNS(=O)(=O)c1cccc(CNC(=O)c2cnn(C)c2C)c1 | -2.681%
Cc1noc(C(C)C)c1C(=O)N1CCCN(Cc2cscn2)CC1 | 0.5158%
NC(=O)CN1CCC(NC(=O)c2ccn(-c3cccc(F)c3)n2)CC1 | -0.7272%
Cc1nnc2n1CCN(C(C)c1nnc(-c3cccs3)o1)C2 (stereo unspecified) | 4.366%
Cn1ccc(CS(=O)(=O)Cc2cccc(F)c2)cc1=O | 13.57%
CCNc1ncc(C(=O)N2CCc3c(nc(C)nc3N(C)C)C2)cn1 | 95.13%
Cc1cc(C(=O)NCCN2CCC(C)CC2)nn1C(C)(C)C | 102.5%

SMILES | Percent Effect
COc1c(CNC2CCCOc3ccccc32)c(C)nn1C (stereo unspecified) | -2.484%
CN(Cc1ccc(-n2cccn2)cc1)C[C@@H]1CCCN2CCCC[C@H]12 | 18.72%
CC(C)C1CN(Cc2c[nH]cn2)CCCN1CC1CC1 (stereo unspecified) | 17.94%
Cc1nonc1C1CCCN1C(=O)c1cc2n(n1)CCCNC2 (stereo unspecified) | -3.031%
Cc1ccsc1CN(C)C(=O)C1CCCN(C(N)=O)C1 (stereo unspecified) | 8.59%
CC(NC(=O)c1cccs1)C(=O)NS(=O)(=O)c1ccc(C#N)cc1 (stereo unspecified) | 8.47%
CCCN(C(=O)c1cnc(C)cn1)c1nc2c(s1)CCc1c-2cnn1C | 90.09%
COc1cccc(CNC2CCCOc3cc(C)ccc32)n1 (stereo unspecified) | -12.28%
CC(C)n1cnc2c1C(C(=O)N(C)C)N(Cc1ccccc1)CC2.O=C(O)C(F)(F)F (stereo unspecified) | -8.577%
O=C(c1cnc(O)cn1)N(Cc1ccsc1)CC1CCCO1 (stereo unspecified) | -2.864%
COCc1nc(C(=O)NS(=O)(=O)c2ccc(C)cc2C)cs1 | -13.89%
Cc1cc(NC(=O)CNC(C)(C)c2nc(C)c(C)s2)no1 | -14.55%
CCCn1cc(C(=O)N2CCOC(c3nc(-c4cccs4)no3)C2)cn1 (stereo unspecified) | 93.77%
Cl.Cl.O[C@@H]1C[C@@](CNCc2cccc(Cl)c2)(COc2cnccn2)C[C@@H]1O | -20.67%
Cc1nc(CN2CCCN(C(=O)c3c(C)oc(C)c3C)CC2)cs1 | 108.1%
Cn1cc(CN2C[C@@H](F)[C@@H](OCc3nc4cnccc4[nH]3)C2)cn1 | -2.303%
COc1cc(N2C[C@@H](C)[C@](O)(C3CC3)C2)nc(N)n1 | -24.25%
CC(=O)N(C)Cc1ccc(OCc2cccs2)cc1 | 14.59%
Cc1noc(CCCC(=O)NC(C)c2nnc3n2CCCCC3)n1 (stereo unspecified) | -8.198%

SMILES | Percent Effect
Cc1ccc(CN(C)Cc2nc3c(cnn3C)c(=O)[nH]2)c(C)c1 | 10.63%
CCC(CNC(=O)Cc1cc(C)on1)Oc1cccc(F)c1 (stereo unspecified) | 6.278%
COc1ccc(S(=O)(=O)N2CCn3cnc(COCC4CC4)c3C2)cc1 | -5.165%
COCCCN(C)S(=O)(=O)c1ccc(Cl)cc1C#N | -9.182%
c1cc(CNCC2CNc3ccnn3C2)cc(N2CCOCC2)n1 (stereo unspecified) | 104.3%
CN(C)CCCn1ccnc1C1CCCN(c2cc(N)ncn2)C1 (stereo unspecified) | -5.782%
CC1c2ncc(COCC3CCOCC3)n2CCN1Cc1cccnc1.O=C(O)C(F)(F)F.O=C(O)C(F)(F)F (stereo unspecified) | -7.39%
NS(=O)(=O)CCNC(=O)c1ccc(-c2ccc(F)cc2)cc1F | -11.53%
CNc1nc2c(c(C(=O)N3CCCC3)n1)CN(Cc1cc(C)no1)CC2 | 97.24%
CCn1nc(CC(C)C)cc1C(=O)N1CC[C@@H](O)C1 | -2.224%
CNC(=O)c1cc(C)n(-c2ccccc2)n1 | 92.62%
CCCOCC(=O)N1CCc2nc(NC)nc(C(=O)N3CCCC3)c2C1 | 106.3%
CSC(C)(C)CNC(=O)NCc1cccc(-n2cncn2)c1 | 2.602%
Cc1ccsc1C(=O)Nc1cnn(CC(=O)NC2CCCC2)c1 | 2.464%
Cc1nnc(C(C)Nc2cccc(COCCc3ccccc3)c2)o1 (stereo unspecified) | -2.129%
COc1ncccc1C(=O)N1CCCC1c1nc(-c2ccccc2)no1 (stereo unspecified) | -0.6104%
CC(C)COC1CCN(C(=O)c2ccc(C(F)(F)F)[nH]c2=O)CC1 | 17.18%
CC(=O)N1CCn2c(-c3ccccc3)cnc2C12CCNCC2.O=C(O)C(F)(F)F.O=C(O)C(F)(F)F | -11.86%

Source: ChEMBL document CHEMBL3988442, “University of Dundee, Small-Polar-MMV Screening Library” (2021)
